In assay [1] the target is CCAAT/enhancer-binding protein beta (Homo sapiens) (UniProt P17676). The assay can be described thus: ATG_C_EBP_CIS: Attagene CIS-FACTORIAL HepG2 Assay for human CCAAT/Enhancer Binding Protein (C/EBP) beta (AID 2282927; active means hit-call score of the fitted dose curve at least 0.9, where 1 is the maximum; inactive means score below 0.9). The following applies: HepG2 Attagene cis-factorial transcription factor reporter; actives raise or lower the signal. The essentials: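 Changes in reporter mRNA, rather than exogenous chimeric receptor activity, reflect native C/EBP signalling in transfected HepG2 cells dosed for 24 h; transcripts are detected by RT-PCR and capillary electrophoresis.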

Assay [2] in a line: ATG_CMV_CIS: Attagene CIS-FACTORIAL HepG2 Assay for human CMV (Internal Marker) (AID 2282928; active means hit-call score of the fitted dose curve at least 0.9, where 1 is the maximum; inactive means score below 0.9;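 further: endpoint acts as a background internal control marker rather than a target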). Conditions: HepG2 CMV promoter reporter, transcription factor profiling; actives raise or lower the signal. The method in brief: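 Endogenous transcription factor activity read in HepG2 via transfected cis-promoter reporter units. After 24 h dosing, reporter mRNA measured by RT-PCR/capillary electrophoresis; gain or loss of signal fit relative to DMSO.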

Assay [3] in a line: ATG_AP_2_CIS: Attagene CIS-FACTORIAL HepG2 Assay for human Activator Protein 2 (AP-2) (AID 2282932; active means hit-call score of the fitted dose curve at least 0.9, where 1 is the maximum; inactive means score below 0.9). The following applies: HepG2 AP-2 cis-reporter, Attagene transcription factor profiling; actives raise or lower the signal. The method in brief:
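Step one: transient transfection of HepG2 with reporter transcription units. Step two: 24 h chemical exposure. Step three: RNA extraction, RT-PCR, labelled fragment analysis by capillary electrophoresis; DMSO serves as baseline.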

A short description of assay [4]: ATG_BRE_CIS: Attagene CIS-FACTORIAL HepG2 Assay for human Bone Morphogenetic Protein (BMP) Response Element (BRE) (AID 2282933; active means hit-call score of the fitted dose curve at least 0.9, where 1 is the maximum; inactive means score below 0.9). The following applies: HepG2 BMP response element reporter, Attagene transcription factor profiling; actives raise or lower the signal. The essentials:
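Gain- or loss-of-signal was derived by bidirectional fitting against DMSO controls. The signal came from reporter mRNA, measured by RT-PCR and capillary electrophoresis, in HepG2 cells transiently carrying multiple reporter units and dosed for 24 h.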

Assay [5] concerns the target Transcription factor E2F1 (Homo sapiens) (UniProt Q01094). The experiment in a line: ATG_E2F_CIS: Attagene CIS-FACTORIAL HepG2 Assay for human E2F Transcription Factor 1 (AID 2282935; active means hit-call score of the fitted dose curve at least 0.9, where 1 is the maximum; inactive means score below 0.9). The following applies: HepG2 Attagene cis-reporter, E2F reporter RNA transcripts; actives raise or lower the signal. The method in brief: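 Total RNA from 24 h-treated, reporter-transfected HepG2 cells undergoes DNase I treatment, oligo(dT) reverse transcription, PCR and 6-FAM primer extension before capillary electrophoresis.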

Assay [6] is described as follows: ATG_E_Box_CIS: Attagene CIS-FACTORIAL HepG2 Assay for human Enhancer Box (E-box) (AID 2282936; active means hit-call score of the fitted dose curve at least 0.9, where 1 is the maximum; inactive means score below 0.9). The following applies: HepG2 E-box cis-reporter transcription, actives raise or lower the signal. The essentials:
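DMSO served as negative control and baseline for bidirectional fitting. Human hepatoma HepG2 cells, transiently transfected with cis-reporter constructs, were dosed 24 h; reporter mRNA read by RT-PCR and capillary electrophoresis.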

Assay [7] can be described thus: ATG_M_61_CIS: Attagene CIS-FACTORIAL HepG2 Assay for M61 Transcription Factor (Internal Marker) (AID 2282937; active means hit-call score of the fitted dose curve at least 0.9, where 1 is the maximum; inactive means score below 0.9). Conditions: HepG2 Attagene CIS-FACTORIAL M61 internal marker reporter; actives raise or lower the signal. The method in brief:
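Transfect HepG2 with MRTUs; dose 24 h; isolate RNA; reverse-transcribe with DNase I treatment; PCR-amplify, FAM-label and cut with HpaI for 2 h at 37 C; resolve by CE. Bidirectional fitting against DMSO.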

Assay [8] in a line: ATG_EGR_CIS: Attagene CIS-FACTORIAL HepG2 Assay for human Early Growth Response 1 (EGR1) (AID 2282938; active means hit-call score of the fitted dose curve at least 0.9, where 1 is the maximum; inactive means score below 0.9). The following applies: HepG2 Attagene CIS-FACTORIAL EGR reporter mRNA; actives raise or lower the signal. The method in brief: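 After a 24 h treatment of transiently transfected HepG2 cells, total RNA was reverse-transcribed and reporter sequences PCR-amplified, labelled and run on capillary electrophoresis. Reporters sit under cis-regulatory promoters sensing endogenous factors.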

The nature of assay [9]: CCTE_Harrill_HTTr_Viability_MCF7: CCTE's 6-hour Cell Viability Assessment for the High-Throughput Transcriptomics (HTTr) Platform, in MCF-7 cells cultured in DMEM + 10% fetal bovine serum, Harrill Lab (AID 2284010; active means hit-call score of the fitted dose curve at least 0.9, where 1 is the maximum; inactive means score below 0.9). The essentials: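 Membrane integrity was scored by high-content imaging of propidium iodide dye exclusion after a 6 h exposure across an eight-point dilution series. Data were fitted bidirectionally relative to DMSO as negative control and baseline.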

Assay [10] can be described thus: CCTE_Harrill_HTTr_Apoptosis_MCF7: CCTE's 6-hour Apoptosis Assessment for the High-Throughput Transcriptomics (HTTr) Platform, in MCF-7 cells cultured in DMEM + 10% fetal bovine serum, Harrill Lab (AID 2284011; active means hit-call score of the fitted dose curve at least 0.9, where 1 is the maximum; inactive means score below 0.9). The essentials: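 Read-out: CellEvent Caspase 3/7 Green signal by high content imaging, gain-of-signal indicating apoptosis. MCF-7 cells, DMEM + 10% FBS, eight-point dilution series, 6 h exposure. Curves fitted bidirectionally relative to DMSO negative control.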

Assay [11] addresses Cellular tumor antigen p53 (Homo sapiens) (UniProt P04637). The assay can be described thus: TOX21_p53_BLA_p2_ratio: Tox21 HCT-116 p53 Agonism Beta-lactamase Assay, Ratio, Phase 2 (AID 2283592). The essentials:
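In this cell-based reporter format, HCT116 cells were dosed with chemicals delivered from DMSO by 217-fold dilution and incubated 16 h at 37C. Emission at 460 and 530 nm after 2 h CCF4-AM loading provided the ratio, fitted upward versus DMSO.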

The target is the same in assay [12]. The experiment in a line: TOX21_p53_BLA_p3_ratio: Tox21 HCT-116 p53 Agonism Beta-lactamase Assay, Ratio, Phase 3 (AID 2283596). The method in brief:
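HCT116 p53-bla cells (4000/well) given compound in DMSO (217-fold dilution) after 5 h, incubated 16 h at 37C. CCF4-AM substrate 2 h at room temperature; 460/530 nm emission ratio, gain fitted against DMSO.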

A short description of assay [13]: TOX21_p53_BLA_p4_viability: Viability Assessment in the Tox21 HCT-116 p53 Agonism Beta-lactamase Assay, Phase 4 (AID 2283597).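 Further: hits lower the luminescence signal meaning cytotoxicity.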 The method in brief:
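We seeded HCT116 p53 reporter cells at 4000/well and waited 5 h. We then added compounds in DMSO at a 217-fold dilution and incubated for 16 h. Viability was read as CellTiter-Glo luminescence after 30 min at RT.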

Assay [14] deals with Cellular tumor antigen p53 (Homo sapiens) (UniProt P04637). The assay can be described thus: TOX21_p53_BLA_p5_ratio: Tox21 HCT-116 p53 Agonism Beta-lactamase Assay, Ratio, Phase 5 (AID 2283599). The essentials:
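Beta-lactamase reporter ratio (blue 460 nm over green 530 nm, 405 nm excitation) after 2 h CCF4-AM loading, in HCT-116 cells exposed 16 h at 37 C to compounds pinned at 217-fold dilution. Increases relative to DMSO baseline scored.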

A short description of assay [15]: TOX21_p53_BLA_p5_viability: Viability Assessment in the Tox21 HCT-116 p53 Agonism Beta-lactamase Assay, Phase 5 (AID 2283600). The essentials: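 Compounds, pinned from DMSO at 217-fold dilution, were left on the cells for 16 h. The viability endpoint was ATP content measured by CellTiter-Glo luminescence, where falling signal reflects cytotoxicity.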
The target of assay [16] is Cellular tumor antigen p53 (Homo sapiens) (UniProt P04637). The experiment in a line: TOX21_p53_BLA_p4_ratio: Tox21 HCT-116 p53 Agonism Beta-lactamase Assay, Ratio, Phase 4 (AID 2283601). The method in brief:
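Signal is the blue/green (460nm/530nm) ratio of cleaved versus uncleaved CCF4-AM substrate, read after 2 h substrate loading. Cells were HCT116 carrying the p53-responsive beta-lactamase reporter, dosed 16 h at 37C, 5% CO2; CellTiter-Glo measured in parallel.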

Assay [17] is described as follows: TOX21_p53_BLA_p2_viability: Viability Assessment in the Tox21 HCT-116 p53 Agonism Beta-lactamase Assay, Phase 2 (AID 2283591).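 Further: compound exposure lasted 16 h at 37 °C; actives lower the ATP signal meaning cytotoxicity.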 The method in brief:
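Cytotoxicity readout: CellTiter-Glo ATP luminescence, 30 min at room temperature, after the beta-lactamase read. Cells were HCT116 exposed 16 h at 37C to compounds pin-transferred at 217-fold dilution from DMSO stocks.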

For assay [18], the target named is bovine Estrogen Receptor (ER), ESR1 (gene 407238) (UniProt P49884). The assay can be described thus: NVS_NR_bER: NovaScreen (NVS) Nuclear Receptor Binding Assay for bovine Estrogen Receptor (ER) (AID 2283345).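 Further: actives lower the bound radioligand count which means they displace the ER ligand.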 The method in brief:
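Bovine uterine membranes; tritiated or iodinated radioligand; competitive displacement; 18 h; scintillation read; DMSO negative control; 25 uM duplicates, then concentration series for actives.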

Assay [19] deals with Estrogen receptor (Homo sapiens) (UniProt P03372). The experiment in a line: NVS_NR_hER: NovaScreen (NVS) Nuclear Receptor Binding Assay for human Estrogen Receptor (ER) (AID 2283348). The method in brief:
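Scintillation signal from bound radioligand was measured 18 hours after chemical addition to cell-free MCF7 protein extracts, with DMSO as baseline. Activity was scored as signal loss; compounds ran first at 25 uM in duplicate.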

Assay [20] is described as follows: TOX21_p53_BLA_p3_viability: Viability Assessment in the Tox21 HCT-116 p53 Agonism Beta-lactamase Assay, Phase 3 (AID 2283593).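 Further: cells exposed to compound for 16 h before reading.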 The essentials:
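Cellular ATP was quantified by CellTiter-Glo luminescence, read after 30 min at room temperature. Beforehand, HCT116 cells (4000/well) received compound 5 h post-seeding, 217-fold diluted from DMSO, then incubated 16 h at 37C.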

The source of these data is PubChem BioAssay (EPA / NIEHS).

Values joined by “and” are separate entries in the source; they are usually repeats but may differ in a detail not shown here. Equal entries are not always repeated. Results filed as inconclusive are left out. Some structures have more than one record in an assay (separate samples or runs), and their calls can disagree. Active and inactive are the calls of the source. How the source made its calls, unless noted: active means hit-call score of the fitted dose curve at least 0.9, where 1 is the maximum; inconclusive means response in the unintended direction; inactive means score below 0.9.

Estrogen receptor (Homo sapiens), sequence (P03372 whole entry, looked up): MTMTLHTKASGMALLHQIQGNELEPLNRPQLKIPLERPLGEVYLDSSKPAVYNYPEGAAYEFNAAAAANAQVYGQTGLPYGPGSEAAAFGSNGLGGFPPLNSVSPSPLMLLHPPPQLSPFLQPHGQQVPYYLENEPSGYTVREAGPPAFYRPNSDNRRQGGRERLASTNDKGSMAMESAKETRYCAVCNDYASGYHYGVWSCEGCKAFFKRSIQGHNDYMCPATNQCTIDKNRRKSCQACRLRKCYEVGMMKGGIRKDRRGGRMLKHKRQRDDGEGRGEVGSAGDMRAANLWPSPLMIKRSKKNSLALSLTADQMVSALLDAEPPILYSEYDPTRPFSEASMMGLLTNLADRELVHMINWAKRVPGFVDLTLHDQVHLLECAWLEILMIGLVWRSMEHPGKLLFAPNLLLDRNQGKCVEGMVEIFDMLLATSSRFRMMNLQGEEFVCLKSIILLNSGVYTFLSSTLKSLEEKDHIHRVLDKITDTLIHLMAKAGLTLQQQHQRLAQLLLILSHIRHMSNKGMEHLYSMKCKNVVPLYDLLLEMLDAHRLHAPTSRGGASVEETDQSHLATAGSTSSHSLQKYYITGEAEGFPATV
Cellular tumor antigen p53 (Homo sapiens), sequence (P04637 whole entry, looked up): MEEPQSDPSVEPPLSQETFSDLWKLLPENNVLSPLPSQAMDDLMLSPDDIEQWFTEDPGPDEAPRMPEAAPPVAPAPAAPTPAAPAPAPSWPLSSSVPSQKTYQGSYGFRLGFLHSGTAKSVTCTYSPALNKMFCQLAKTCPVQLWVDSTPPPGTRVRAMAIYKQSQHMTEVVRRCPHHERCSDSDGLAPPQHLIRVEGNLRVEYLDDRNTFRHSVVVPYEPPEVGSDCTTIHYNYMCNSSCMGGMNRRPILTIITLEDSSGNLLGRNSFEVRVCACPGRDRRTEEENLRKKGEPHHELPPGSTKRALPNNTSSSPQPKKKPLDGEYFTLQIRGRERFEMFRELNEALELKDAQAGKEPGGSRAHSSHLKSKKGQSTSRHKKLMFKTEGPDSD
bovine Estrogen Receptor (ER), ESR1 (gene 407238), sequence (P49884 whole entry, looked up): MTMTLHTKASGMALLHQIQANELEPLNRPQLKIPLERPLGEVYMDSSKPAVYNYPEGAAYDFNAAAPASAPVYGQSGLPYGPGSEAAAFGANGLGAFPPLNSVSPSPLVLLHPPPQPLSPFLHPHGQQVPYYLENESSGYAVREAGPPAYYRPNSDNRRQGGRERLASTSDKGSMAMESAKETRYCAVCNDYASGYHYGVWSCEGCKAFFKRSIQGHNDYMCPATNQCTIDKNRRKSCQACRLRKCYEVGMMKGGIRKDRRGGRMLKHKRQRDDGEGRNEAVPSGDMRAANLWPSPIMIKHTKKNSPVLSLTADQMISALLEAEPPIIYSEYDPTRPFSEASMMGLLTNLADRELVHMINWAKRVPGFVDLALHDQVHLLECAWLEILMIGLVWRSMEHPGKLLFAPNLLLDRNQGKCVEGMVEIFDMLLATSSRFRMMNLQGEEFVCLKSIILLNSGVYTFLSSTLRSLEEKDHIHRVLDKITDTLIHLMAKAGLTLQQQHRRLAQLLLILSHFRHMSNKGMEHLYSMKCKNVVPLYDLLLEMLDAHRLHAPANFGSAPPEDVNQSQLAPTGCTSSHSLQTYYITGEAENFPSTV
Transcription factor E2F1 (Homo sapiens), sequence (Q01094 whole entry, looked up): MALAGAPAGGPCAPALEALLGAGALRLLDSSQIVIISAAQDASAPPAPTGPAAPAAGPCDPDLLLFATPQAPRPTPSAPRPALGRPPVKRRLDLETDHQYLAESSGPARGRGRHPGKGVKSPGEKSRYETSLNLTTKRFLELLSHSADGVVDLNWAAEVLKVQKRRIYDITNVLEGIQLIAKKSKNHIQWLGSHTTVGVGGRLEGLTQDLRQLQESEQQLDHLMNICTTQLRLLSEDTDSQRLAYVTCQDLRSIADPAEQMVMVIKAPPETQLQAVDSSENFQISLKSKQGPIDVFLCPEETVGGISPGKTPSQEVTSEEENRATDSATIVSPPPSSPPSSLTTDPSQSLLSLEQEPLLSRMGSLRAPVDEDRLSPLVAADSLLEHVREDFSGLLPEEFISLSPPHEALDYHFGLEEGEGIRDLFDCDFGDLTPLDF
CCAAT/enhancer-binding protein beta (Homo sapiens), sequence (P17676 whole entry, looked up): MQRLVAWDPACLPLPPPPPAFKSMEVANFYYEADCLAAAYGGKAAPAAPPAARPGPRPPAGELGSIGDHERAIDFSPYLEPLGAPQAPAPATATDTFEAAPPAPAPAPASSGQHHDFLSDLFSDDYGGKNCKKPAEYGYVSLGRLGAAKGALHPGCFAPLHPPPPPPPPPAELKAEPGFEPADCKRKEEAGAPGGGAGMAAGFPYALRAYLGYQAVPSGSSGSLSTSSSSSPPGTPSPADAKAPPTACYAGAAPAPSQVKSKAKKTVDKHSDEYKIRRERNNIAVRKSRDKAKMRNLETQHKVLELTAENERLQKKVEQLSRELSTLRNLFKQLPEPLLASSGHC

Turning to `O=C(O)/C=C\C(=O)O`, the result in [1], in assay [2], in assay [3], in assay [4], in [5] and in [6] was inactive. For the same molecule, the call in [7], in assay [8], in [9] and in [10] was inactive.
Take `COc1ccc(C(=O)c2ccccc2O)c(O)c1`: the outcome in assay [11], in assay [12], in assay [13], in assay [14], in assay [15] and in assay [16] was inactive. Besides, the outcome in [9] and in assay [10] was inactive.
As to `CC[N+](CC)(CC(=O)Nc1c(C)cccc1C)Cc1ccccc1` (tested in a mixture with another compound), the result in [1], in assay [2], in assay [3], in [4], in [5] and in assay [6] was inactive. The outcome in assay [7], in [8], in [9] and in assay [10] was inactive.
With `C1CN(CCOCCN2CCOCC2)CCO1`, the result in assay [17] and in assay [12] was inactive.
Take `CC(=O)CC(=O)OC(C)(C)C`: the outcome in [18], in assay [19], in assay [17], in [11], in assay [20] and in assay [12] was inactive. The outcome in [13], in assay [14] and in assay [16] was inactive.
In the case of `CC1(O)CSC(C)(O)CS1` (configuration not stated), the result in assay [18], in [19], in assay [17], in assay [11], in assay [20] and in assay [12] was inactive. The outcome in assay [14], in [15] and in assay [16] was inactive.
Regarding `O=[N+]([O-])c1cc[n+]([O-])cc1`, the molecule was classed as inactive in assay [18], in assay [19], in assay [17], in [11], in assay [20] and in [13]. Moreover, the result in assay [14], in [15] and in assay [16] was inactive.
The term AC50 denotes the concentration at which the activity in the assay is half-maximal. For `OCCOCCN1CCN(C(c2ccccc2)c2ccc(Cl)cc2)CC1` (configuration not stated), the molecule was called inactive in assay [17], in assay [11], in assay [20], in assay [12], in assay [13] and in [14]. Further, the molecule was called inactive in assay [15] and in [16]. Further, the figures for the AC50 in assay [11], in assay [14] and in assay [16] were 0.000306 µM (active), 0.000384 µM (active) and 0.000245 µM (active), respectively.
Take `CON=C1C[C@]2(C[C@@H]3C[C@@H](C/C=C(\C)C[C@@H](C)/C=C/C=C4\CO[C@@H]5[C@H](O)C(C)=C[C@@H](C(=O)O3)[C@]45O)O2)O[C@H](/C(C)=C/C(C)C)[C@H]1C`: the AC50 in assay [17] was 8.61 µM (active) and 8.38 µM (active); in assay [11] it was 21 µM (active); in [20], 17.2 µM (active) and 13.8 µM (active); in assay [12], 35.2 µM (active) and 21.3 µM (active); in assay [13], 9.09 µM (active) and 8.73 µM (active); in [14] it was 22 µM (active). Besides, the AC50 is 17.3 µM (active) and 10.7 µM (active) in assay [15]; 18.8 µM (active) in [16]. The outcome in [11], in assay [14] and in assay [16] was inactive.
As to `COC(=O)CCCC(=O)O`, the molecule was called inactive in assay [19], in assay [17], in assay [11], in assay [20], in [12] and in [15]. Further, the outcome in assay [16] was inactive.
Turning to `CNC(=O)Nc1ccc(Cl)c(Cl)c1`, the outcome in assay [18], in [17], in assay [11], in assay [20], in assay [12] and in [13] was inactive. The outcome in [14], in assay [15] and in assay [16] was inactive.
For `COc1cc(C(=S)N2CCOCC2)cc(OC)c1OC`, the molecule was called inactive in [17] and in assay [11].
